Assay results from PubChem BioAssay (EPA / NIEHS).
Where “and” joins values, the source holds several entries; their conditions need not be identical. Equal values may be shown once. Inconclusive results are not listed. Calls of active or inactive are those of the source. Rule for the calls, unless noted: active = hit-call score of the fitted dose curve at least 0.9, where 1 is the maximum; inactive = score below 0.9.

How the values were obtained:
[1] = read-out: Monocyte Chemoattractant Protein-1 (MCP1), CCL2 (gene 6347); assay: BSK_SAg_MCP1: BioMAP Diversity Plus: SAg Assay for Monocyte Chemoattractant Protein-1 (MCP1) Biomarker Activity (AID 2283090); conditions: primary human HUVEC with PBMC; actives raise or lower the signal
Outline: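 Values derive from bidirectional fitting of ELISA-measured MCP1 against DMSO controls. Readings were taken 24 h after dosing human vascular endothelial cells co-cultured with peripheral blood mononuclear cells under superantigen stimulation.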

[2] = read-out: E-selectin (Homo sapiens) (UniProt P16581); assay: BSK_SAg_Eselectin: BioMAP Diversity Plus: SAg Assay for Eselectin Biomarker Activity (AID 2283091); conditions: primary human HUVEC with PBMC; actives raise or lower the signal
Outline: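 HUVEC co-cultured with PBMC, compound dosed then read at 24 h; E-selectin measured by ELISA. Activity fitted bidirectionally against DMSO as negative control and baseline.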

[3] = read-out: Monokine induced gamma interferon (MIG), CXCL9 (gene 4283); assay: BSK_SAg_MIG: BioMAP Diversity Plus: SAg Assay for Monokine induced gamma interferon (MIG) Biomarker Activity (AID 2283092); conditions: primary human HUVEC with PBMC; actives raise or lower the signal
Outline: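 Endothelial cells and PBMC were co-cultured, exposed to test chemicals, and sampled 24 h later. MIG was measured by ELISA, and responses were fitted in both directions relative to DMSO.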

[4] = BSK_SAg_PBMCCytotoxicity: PBMC Cytotoxicity Assessment in the BioMAP Diversity Plus: SAg Assay (AID 2283093); conditions: primary human HUVEC with PBMC;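 note: PBMC viability measured as Alamar Blue reduction fluorescence at 546/580 nm; fitted both ways against DMSO so a hit may be loss or gain of signal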;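 for AC50: PBMC superantigen activated with SEB plus TSST-1 one hour after compound addition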
Outline: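 Alamar Blue reduction (6 h, 546/580 nm) reports PBMC cytotoxicity after 90 h superantigen activation (SEB, TSST-1; 20 ng/mL final each) with 1 h compound pre-treatment. Gain or loss of signal fitted versus DMSO.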

[5] = read-out: Interleukin-8 (IL8), CXCL8 (gene 3576); assay: BSK_SAg_IL8: BioMAP Diversity Plus: SAg Assay for Interleukin-8 (IL8) Biomarker Activity (AID 2283094); conditions: primary human HUVEC with PBMC; actives raise or lower the signal
Outline: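 Primary human endothelial cells with PBMC, exposed 24 h; IL-8 determined by ELISA, analysed bidirectionally relative to DMSO.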

[6] = BSK_SAg_Proliferation: Cell Proliferation Assessment in the BioMAP Diversity Plus: SAg Assay (AID 2283095); conditions: primary human HUVEC with PBMC;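 note: relative cell number as total protein by SRB absorbance in sub-confluent culture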
Outline: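 A human primary co-culture of umbilical vein endothelium and blood mononuclear cells receives compound; relative cell number is quantified at 96 h by SRB staining and 560 nm absorbance, with DMSO-referenced bidirectional curve fitting.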

[7] = BSK_SAg_SRB: Viability Assessment in the BioMAP Diversity Plus: SAg Assay (AID 2283096); conditions: primary human HUVEC with PBMC;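 note: cells read one day after compound addition; hits may be either gain or loss of signal compared with DMSO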
Outline: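 This overt-cytotoxicity endpoint quantifies protein in human endothelial/PBMC co-cultures at 24 h using SRB absorbance (560 nm) after trichloroacetic acid fixation. Values reflect signal change from the DMSO negative control, fitted bidirectionally.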

[8] = target: human CYP19A1, CYP19A1 (gene 1588) (UniProt P11511); assay: NVS_ADME_hCYP19A1: NovaScreen (NVS) CYP450-related Enzyme Activity (ADME) Assay for human CYP19A1 (AID 2283098; active = hit-call score of the fitted dose curve at least 0.9, where 1 is the maximum;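 for AC50: potency for inhibitors seen as loss of fluorescent enzyme signal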)
Chain of human CYP19A1, CYP19A1 (gene 1588) (P11511 whole entry, looked up): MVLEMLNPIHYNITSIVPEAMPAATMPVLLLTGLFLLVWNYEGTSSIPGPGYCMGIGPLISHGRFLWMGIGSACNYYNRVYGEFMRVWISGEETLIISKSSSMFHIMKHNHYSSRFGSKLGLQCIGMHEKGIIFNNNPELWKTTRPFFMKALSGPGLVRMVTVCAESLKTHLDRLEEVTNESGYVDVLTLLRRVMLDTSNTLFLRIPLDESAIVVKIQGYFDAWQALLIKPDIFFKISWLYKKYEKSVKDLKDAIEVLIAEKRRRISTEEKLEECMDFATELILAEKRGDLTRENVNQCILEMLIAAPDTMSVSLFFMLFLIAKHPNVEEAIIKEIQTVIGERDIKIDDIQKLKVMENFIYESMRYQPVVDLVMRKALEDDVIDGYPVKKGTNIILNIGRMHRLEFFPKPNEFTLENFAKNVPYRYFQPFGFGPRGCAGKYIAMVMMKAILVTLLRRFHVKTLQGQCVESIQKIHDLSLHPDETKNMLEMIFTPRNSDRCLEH
Outline: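 Compounds were first screened at 10 uM in duplicate against purified enzyme, with a fluorogenic substrate and fluorescence intensity detection after 0.5 h. Inhibition appears as reduced signal against acetonitrile control.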

[9] = target: human CYP2B6, CYP2B6 (gene 1555) (UniProt P20813); assay: NVS_ADME_hCYP2B6: NovaScreen (NVS) CYP450-related Enzyme Activity (ADME) Assay for human CYP2B6 (AID 2283101; active = hit-call score of the fitted dose curve at least 0.9, where 1 is the maximum)
Chain of human CYP2B6, CYP2B6 (gene 1555) (P20813 whole entry, looked up): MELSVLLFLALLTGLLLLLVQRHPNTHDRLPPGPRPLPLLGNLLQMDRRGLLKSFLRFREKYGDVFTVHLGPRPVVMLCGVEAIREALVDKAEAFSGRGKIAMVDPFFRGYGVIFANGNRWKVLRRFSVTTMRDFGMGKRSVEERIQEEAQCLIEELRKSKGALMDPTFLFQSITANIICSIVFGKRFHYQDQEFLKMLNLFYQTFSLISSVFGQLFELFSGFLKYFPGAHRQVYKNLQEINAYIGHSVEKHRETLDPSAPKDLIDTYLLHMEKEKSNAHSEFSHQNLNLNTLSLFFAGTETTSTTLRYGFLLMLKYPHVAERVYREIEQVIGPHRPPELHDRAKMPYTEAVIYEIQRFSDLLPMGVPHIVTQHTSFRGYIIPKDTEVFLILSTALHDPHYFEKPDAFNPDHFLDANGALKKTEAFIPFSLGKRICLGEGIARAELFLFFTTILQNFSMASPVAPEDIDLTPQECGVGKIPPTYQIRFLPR
Outline: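 Cell-free recombinant enzyme assay with a fluorogenic substrate; fluorescence intensity read 1 hour after dosing. Loss of signal relative to acetonitrile negative control indicates inhibition. Primary screen run in duplicate at 10 uM, actives then tested in concentration series.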

[10] = target: human CYP2C9, CYP2C9 (gene 1559) (UniProt P11712); assay: NVS_ADME_hCYP2C9: NovaScreen (NVS) CYP450-related Enzyme Activity (ADME) Assay for human CYP2C9 (AID 2283108; active = hit-call score of the fitted dose curve at least 0.9, where 1 is the maximum)
Chain of human CYP2C9, CYP2C9 (gene 1559) (P11712 whole entry, looked up): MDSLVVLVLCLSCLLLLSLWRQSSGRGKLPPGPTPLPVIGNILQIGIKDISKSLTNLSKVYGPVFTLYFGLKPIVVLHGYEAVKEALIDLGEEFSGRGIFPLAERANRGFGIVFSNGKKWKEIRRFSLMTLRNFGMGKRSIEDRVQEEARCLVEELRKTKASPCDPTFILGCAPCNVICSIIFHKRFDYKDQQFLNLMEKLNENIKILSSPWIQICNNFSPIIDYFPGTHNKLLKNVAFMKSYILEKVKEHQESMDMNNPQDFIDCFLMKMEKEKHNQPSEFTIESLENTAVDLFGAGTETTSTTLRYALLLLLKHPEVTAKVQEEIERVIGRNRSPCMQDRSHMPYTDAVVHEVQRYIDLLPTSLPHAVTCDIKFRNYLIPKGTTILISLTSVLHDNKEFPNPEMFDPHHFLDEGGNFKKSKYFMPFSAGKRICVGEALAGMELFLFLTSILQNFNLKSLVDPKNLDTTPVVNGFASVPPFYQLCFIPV
Outline: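 Cell-free assay of recombinant human CYP2C9 produced in Sf9 cells, with enzyme activity read by fluorescence intensity 0.75 h after compound addition. Loss of signal versus an acetonitrile negative control indicates inhibition. Primary screen used 10 uM in duplicate; actives were retested in concentration series.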

[11] = target: Cytochrome P450 3A4 (Homo sapiens) (UniProt P08684); assay: NVS_ADME_hCYP3A4: NovaScreen (NVS) CYP450-related Enzyme Activity (ADME) Assay for human CYP3A4 (AID 2283110; active = hit-call score of the fitted dose curve at least 0.9, where 1 is the maximum)
Chain of Cytochrome P450 3A4 (Homo sapiens) (P08684 whole entry, looked up): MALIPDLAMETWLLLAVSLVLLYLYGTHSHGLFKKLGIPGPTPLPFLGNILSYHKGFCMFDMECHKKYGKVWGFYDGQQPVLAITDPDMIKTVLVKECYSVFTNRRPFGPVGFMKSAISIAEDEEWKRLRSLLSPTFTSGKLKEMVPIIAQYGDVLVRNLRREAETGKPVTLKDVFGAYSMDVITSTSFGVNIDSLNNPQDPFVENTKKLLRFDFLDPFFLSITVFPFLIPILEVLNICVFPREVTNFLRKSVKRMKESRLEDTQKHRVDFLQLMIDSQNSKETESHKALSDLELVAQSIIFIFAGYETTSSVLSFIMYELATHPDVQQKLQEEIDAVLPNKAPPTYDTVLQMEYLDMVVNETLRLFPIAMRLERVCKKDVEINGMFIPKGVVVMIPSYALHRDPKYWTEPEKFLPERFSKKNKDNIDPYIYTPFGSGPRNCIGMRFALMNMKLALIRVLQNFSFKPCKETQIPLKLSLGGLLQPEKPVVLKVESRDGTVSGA
Outline: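 Activity is derived from decreased fluorescence intensity relative to acetonitrile, measured 0.33 hour after dosing insect-cell-expressed CYP3A4 in a cell-free format. Screening used 10 uM in duplicate before concentration-response follow-up.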

[12] = target: human CYP4F12, CYP4F12 (gene 66002) (UniProt Q9HCS2); assay: NVS_ADME_hCYP4F12: NovaScreen (NVS) CYP450-related Enzyme Activity (ADME) Assay for human CYP4F12 (AID 2283111; active = hit-call score of the fitted dose curve at least 0.9, where 1 is the maximum)
Chain of human CYP4F12, CYP4F12 (gene 66002) (Q9HCS2 whole entry, looked up): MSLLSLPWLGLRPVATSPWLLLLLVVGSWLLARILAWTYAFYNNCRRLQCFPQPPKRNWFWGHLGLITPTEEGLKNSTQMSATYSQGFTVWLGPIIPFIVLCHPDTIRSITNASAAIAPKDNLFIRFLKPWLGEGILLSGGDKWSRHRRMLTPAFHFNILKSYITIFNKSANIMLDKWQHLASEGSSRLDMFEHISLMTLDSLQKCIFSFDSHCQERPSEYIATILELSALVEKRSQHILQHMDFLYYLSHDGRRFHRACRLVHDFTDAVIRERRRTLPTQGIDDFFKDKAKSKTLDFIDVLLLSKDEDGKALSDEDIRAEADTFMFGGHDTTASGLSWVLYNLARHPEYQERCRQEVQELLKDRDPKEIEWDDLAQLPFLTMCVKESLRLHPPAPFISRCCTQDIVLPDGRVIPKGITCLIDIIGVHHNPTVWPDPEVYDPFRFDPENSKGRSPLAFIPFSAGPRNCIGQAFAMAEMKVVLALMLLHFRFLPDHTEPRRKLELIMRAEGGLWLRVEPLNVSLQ
Outline: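 Recombinant enzyme with a fluorescent substrate, signal read at 0.5 h post-dose; activity loss analysed relative to acetonitrile. Compounds first run in duplicate at 10 uM, with follow-up concentration-response testing of actives.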

[13] = target: Cytochrome P450 2C19 (Homo sapiens) (UniProt P33261); assay: NVS_ADME_hCYP2C19: NovaScreen (NVS) CYP450-related Enzyme Activity (ADME) Assay for human CYP2C19 (AID 2283113; active = hit-call score of the fitted dose curve at least 0.9, where 1 is the maximum;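 note: potency for inhibition seen as loss of fluorescent signal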)
Outline: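 Cell-free assay of recombinant human CYP2C19 expressed in insect cells, with a fluorogenic substrate; fluorescence intensity read 1 hour after dosing. Loss of signal relative to acetonitrile negative control indicates inhibition. Primary screen at 10 uM in duplicate, then concentration series.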

[14] = target: rat CYP2A2, Cyp2a2 (gene 24895) (UniProt P15149); assay: NVS_ADME_rCYP2A2: NovaScreen (NVS) CYP450-related Enzyme Activity (ADME) Assay for rat CYP2A2 (AID 2283116; active = hit-call score of the fitted dose curve at least 0.9, where 1 is the maximum)
Chain of rat CYP2A2, Cyp2a2 (gene 24895) (P15149 whole entry, looked up): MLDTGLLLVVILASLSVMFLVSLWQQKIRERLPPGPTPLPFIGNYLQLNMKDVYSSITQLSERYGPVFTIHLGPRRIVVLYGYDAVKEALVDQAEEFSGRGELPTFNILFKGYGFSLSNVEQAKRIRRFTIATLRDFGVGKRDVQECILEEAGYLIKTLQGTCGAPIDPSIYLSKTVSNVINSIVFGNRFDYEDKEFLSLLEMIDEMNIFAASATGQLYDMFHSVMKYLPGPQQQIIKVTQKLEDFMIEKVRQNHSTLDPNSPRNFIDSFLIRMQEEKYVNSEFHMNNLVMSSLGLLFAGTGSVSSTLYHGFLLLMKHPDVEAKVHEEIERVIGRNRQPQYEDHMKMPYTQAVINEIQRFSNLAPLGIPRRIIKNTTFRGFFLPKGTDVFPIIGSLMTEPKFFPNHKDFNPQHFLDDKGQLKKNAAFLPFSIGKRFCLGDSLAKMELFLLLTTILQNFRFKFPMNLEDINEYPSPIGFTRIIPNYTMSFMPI
Outline: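 Compounds first tested in duplicate at 10 uM, then in singleton concentration series up to 20 uM when over threshold. Activity of the recombinant enzyme read by fluorescence at 0.2 h, normalised to acetonitrile vehicle.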

[15] = target: human CYP1A1, CYP1A1 (gene 1543) (UniProt P04798); assay: NVS_ADME_hCYP1A1: NovaScreen (NVS) CYP450-related Enzyme Activity (ADME) Assay for human CYP1A1 (AID 2283100; active = hit-call score of the fitted dose curve at least 0.9, where 1 is the maximum)
Chain of human CYP1A1, CYP1A1 (gene 1543) (P04798 whole entry, looked up): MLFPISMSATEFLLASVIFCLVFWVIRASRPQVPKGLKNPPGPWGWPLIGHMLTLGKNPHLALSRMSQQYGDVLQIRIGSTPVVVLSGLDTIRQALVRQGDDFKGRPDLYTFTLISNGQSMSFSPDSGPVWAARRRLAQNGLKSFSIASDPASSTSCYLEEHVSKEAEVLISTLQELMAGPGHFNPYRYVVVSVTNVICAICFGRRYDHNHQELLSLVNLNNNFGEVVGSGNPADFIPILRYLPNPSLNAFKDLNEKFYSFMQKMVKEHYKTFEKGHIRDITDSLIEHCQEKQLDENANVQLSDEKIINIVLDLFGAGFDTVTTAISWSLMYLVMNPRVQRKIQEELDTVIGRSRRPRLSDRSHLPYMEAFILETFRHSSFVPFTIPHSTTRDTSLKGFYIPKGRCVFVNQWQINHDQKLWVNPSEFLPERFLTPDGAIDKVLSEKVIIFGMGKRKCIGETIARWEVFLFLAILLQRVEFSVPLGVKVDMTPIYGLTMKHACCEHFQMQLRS
Outline: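 Cell-free fluorescence assay of recombinant human CYP1A1 activity with a specific substrate, read 1 h after dosing. Compounds were screened in duplicate at 10 uM, then hits tested in concentration-response up to 20 uM; acetonitrile served as baseline.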

Measured: AC50

Chain of E-selectin (Homo sapiens) (P16581 whole entry, looked up): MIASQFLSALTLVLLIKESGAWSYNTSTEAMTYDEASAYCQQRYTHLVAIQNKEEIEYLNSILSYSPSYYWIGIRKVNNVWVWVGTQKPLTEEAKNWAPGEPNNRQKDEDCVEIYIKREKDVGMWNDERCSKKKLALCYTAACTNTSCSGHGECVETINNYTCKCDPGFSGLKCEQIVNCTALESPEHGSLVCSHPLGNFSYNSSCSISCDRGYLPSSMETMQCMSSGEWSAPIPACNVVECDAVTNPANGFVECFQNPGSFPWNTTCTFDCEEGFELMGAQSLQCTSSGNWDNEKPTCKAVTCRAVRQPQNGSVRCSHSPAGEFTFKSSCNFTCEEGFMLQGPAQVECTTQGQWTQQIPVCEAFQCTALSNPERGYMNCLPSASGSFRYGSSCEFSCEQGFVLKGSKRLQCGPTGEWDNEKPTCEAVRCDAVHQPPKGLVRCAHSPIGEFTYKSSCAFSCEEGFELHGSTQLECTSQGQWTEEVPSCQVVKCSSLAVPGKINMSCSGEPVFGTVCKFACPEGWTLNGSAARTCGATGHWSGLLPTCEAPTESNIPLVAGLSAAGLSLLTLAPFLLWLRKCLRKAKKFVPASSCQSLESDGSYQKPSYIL

ClC1=C(Cl)[C@]2(Cl)[C@@H]3[C@@H](Cl)[C@H]4O[C@H]4[C@@H]3C1(Cl)C2(Cl)Cl
inactive: [1] | [3] | [4] | [5] | [8]
active: [2] 9.42 µM | [6] 14.7 µM | [7] 10.6 µM | [9] 7.84 µM

Oc1ccc(C(c2ccc(O)cc2)(C(F)(F)F)C(F)(F)F)cc1
active: [1] 26.5 µM | [2] 19.8 µM | [3] 32.4 µM | [4] 20.7 µM | [5] 18.1 µM | [7] 22.6 µM | [8] 7.19 µM | [9] 4.71 µM | [10] 0.406 µM | [11] 7.65 µM | [12] 3.97 µM | [13] 145 nM

C[C@]12CCC(=O)C=C1CC[C@@H]1[C@@H]2CC[C@@]2(C)[C@H]1CC[C@]2(C)O
active: [13] 9150 nM | [14] 5.45 µM
inactive: [1] | [2] | [3] | [4] | [5] | [6] | [7]

C[C@]12CCC(=O)C=C1CC[C@@H]1[C@@H]2CC[C@]2(C)C(=O)CC[C@@H]12
active: [7] 20 µM | [8] 5.03 µM and 5.63 µM and 1.44 µM | [13] 10 µM and 6.19 µM and 5.77 µM | [14] 1.52 µM
inactive: [1] | [2] | [3] | [4] | [5] | [6]

CCCCCCCCCc1ccc(O)cc1
active: [1] 29.8 µM | [2] 20 µM | [3] 33.7 µM | [4] 16.2 µM | [5] 20.2 µM | [6] 14.3 µM | [7] 23.8 µM

CCOP(=S)(OCC)SCSC(C)(C)C
active: [2] 39 µM | [4] 31.1 µM | [6] 28.8 µM
inactive: [1] | [3] | [5] | [7]

Clc1ccc(Cl)cc1
inactive: [1] | [2] | [4] | [5] | [6] | [7]

CCCCCCOC(=O)c1ccccc1C(=O)OCCCCCC
active: [2] 32.6 µM | [4] 35 µM | [5] 29 µM | [6] 28.6 µM
inactive: [1] | [3] | [7]

Clc1ccc(C(c2ccccc2Cl)C(Cl)(Cl)Cl)cc1 (stereo not given)
active: [1] 21.5 µM | [2] 24.7 µM | [3] 27.6 µM | [4] 8.98 µM | [5] 13.5 µM | [6] 6.64 µM | [7] 12.7 µM | [15] 5.21 µM
